POLH inh = blocks human DNA polymerase eta activity; recombinant Pol eta, fluorescent DNA replication assay; hit rate 1.2% among 390,000; Q9Y253; AID 588591; Potency, µM (highest dose often 114 µM), for inactives: at the top dose activity change, negative = inhibition, hits mostly inhibitors; also: % is scaled to controls: 0 for no effect and ±100 for the full control effect
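Fluorescent replication assay: 50 nM final substrate added after a 15 min room-temperature compound preincubation with 10 nM enzyme. Signal taken at 0 min and again at 10 min.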
Pol beta inh = DNA polymerase beta (human) inhibition. P06746. Pol beta primer extension/strand displacement, fluorescence kinetic. Potency, µM (doses to about 114 µM), without a hit: at the highest dose activity change, negative = inhibition, actives largely listed as inhibitors. hit rate 1.3% among 340,000. AID 485314; also: % is scaled to controls: 0 for no effect and ±100 for the full control effect
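Enzyme-only controls used 10 nM Pol beta; buffer lacking enzyme served as negative control. Compound preincubated 15 min, then 50 nM substrate added; 0 and 10 min reads at room temperature.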
POLI inh = blocks human DNA polymerase iota activity; Pol iota fluorescent replication assay, 10 min; Potency, µM (titrated, usually from 115 µM), for inactives: at the highest dose activity, negative = inhibition, actives largely listed as inhibitors; hit rate 1% among 390,000; AID 588590
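Fluorescent replication assay read twice, at 0 min and 10 min after adding 50 nM (final) substrate. Enzyme (10 nM) and compounds were first incubated 15 min at room temperature; enzyme-free buffer wells were negative controls.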
POLK inh = DNA polymerase kappa (human) inhibition. hit rate 0.53% among 400,000. purified Pol kappa, fluorescent DNA synthesis assay, 10 min. Potency, µM (highest dose often 107 µM), for the others: at the top dose activity, negative = inhibition, most hits filed as inhibitors; also: % is scaled to controls: 0 for no effect and ±100 for the full control effect
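10 nM Pol kappa preincubated 15 min at room temperature with compounds, then reaction started with substrate at 50 nM final. Fluorescence read kinetically at 0 and 10 min; buffer-only wells served as negative control.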
WRN helicase inh = inhibitors of human WRN helicase; Q14191; WRN helicase unwinding, fluorescent forked duplex, kinetic; Potency, µM (series often up to 114 µM), without a hit: at the highest dose activity change, negative = inhibition, hits mostly inhibitors; hit rate 0.46% among 360,000; also: % is scaled to controls: 0 for no effect and ±100 for the full control effect; nearly all actives have a fitted effect of over 55% in size
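Kinetic red-fluorescence monitoring (525/598 nm) tracks WRN helicase activity after 100 nM fluorophore-quencher forked duplex and 2 mM ATP are added to 20 nM enzyme pretreated 15 min at room temperature with compound.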
L3MBTL1 block = L3MBTL1 (human) inhibition. AlphaScreen L3MBTL1–H3K9me1 peptide binding. Potency, µM (series often up to 57.1 µM), for the others: at the top dose activity, negative = inhibition, actives largely listed as inhibitors. hit rate 0.66% among 230,000; also: % is scaled to controls: 0 for no effect and ±100 for the full control effect; nearly all actives have a fitted effect of over 60% in size
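Read-out is AlphaScreen signal from streptavidin donor and nickel chelate acceptor beads (10 ug/mL final each) bridging L3MBTL1 (50 nM) and biotinylated K9-monomethylated H3(1-15) peptide (75 nM), after 30 min compound exposure at room temperature.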
TbPGK inh = TbPGK inhibition, hit validation; shares compounds with POLK inh; TbPGK coupled GAPDH assay, Kinase-Glo luminescence; Potency, µM (top dose mostly 57.5 µM), for inactives: top-dose activity change, negative = inhibition, actives largely listed as inhibitors; hit rate 79% among 500; AID 686980; also: % is scaled to controls: 0 for no effect and ±100 for the full control effect; nearly all actives have a fitted effect of over 65% in size
POLI cherry-pick = Confirm cherry-picked inhibitors of human polymerase iota; shares compounds with POLK inh; Pol iota primer extension, TAMRA/BHQ fluorescence; Potency, µM, actives largely listed as inhibitors; hit rate 77% among 1,500; AID 720496
The depositor's hits bear a star; ? = inconclusive; / = no result shown; [ ] = remark or other dose. Shown are actives, neighbours in structure and some others; about 2.5% of the full set was active somewhere. Calls follow the shape of the dose curve; as a rule, active = well fitted curve in the direction sought with a large enough effect; inconclusive = small, poorly fitted or top-dose-only effect, or another doubt; inactive = no such curve, though single readings can be large; an effect the other way counts as inactive or inconclusive. Potency is read from the fitted curve at half-maximal effect.

SMILES	POLH inh	Pol beta inh	POLI inh	POLK inh	WRN helicase inh	L3MBTL1 block	TbPGK inh	others
Cc1cnc(CNc2ccnc(-c3ccccc3CN(C)C)n2)cn1	/	/	/	-4%[60.1 µM]	/	/	/
Cc1csc(NC(=O)c2cn3ccccc3n2)n1	-5%	?	9%	-10%	1%	0%	18µM*
COc1ccccc1NC(=O)c1cnc(SCC(=O)N2CCOCC2)n(C)c1=O	?	4%	12%	-4%[60.1 µM]	/	/	/	POLI cherry-pick=?
COc1cc(CNCc2ccncc2)cc(Br)c1OCc1ccccc1F	-14%	24%	?	-1%	-18%	4%	/
CNc1ccc(/C=C(\CCC(=O)O)c2nc3ccccc3s2)cc1[N+](=O)[O-]	13µM*	32µM*	-1%	-15%	?	-12%	/	POLI cherry-pick=42*
NNc1nc2c(Cl)c(Cl)ccc2s1	?	?	14µM*	?	?	-3%	?	POLI cherry-pick=67*
COc1ccccc1NC(=O)c1cc2ccccc2o/c1=N\O	?	20µM*	79µM*	-39%	100µM*	4%	/	POLI cherry-pick=?
COc1ccc(/C(N)=N/OC(=O)C2CCC(=O)N2S(=O)(=O)c2ccc(C)cc2)cc1 (stereo not given)	-17%	26%	2%	-11%	-15%	2%	/
Cc1ccc(OCC(=O)N2C(C)CCCC2C)c([N+](=O)[O-])n1 (stereo not given)	-9%	/	45%	-13%	-9%	0%	/
O=Cc1ccc(-c2nc3ccccc3s2)o1	-7%	-22%	29%	-12%	-16%	-2%	/
C=CCn1c(SCC(=O)N2CCOCC2)nc2c([nH]c3ccccc32)c1=O	?	0%	24%	-12%	-24%	/	/
O=C(OCc1cc(=O)n2nc(-c3cccs3)sc2n1)c1ccc(F)cc1	?	11µM*	?	-39%	/	/	/	POLI cherry-pick=?
CC(=O)Cn1nnc2sc3c(c2c1=O)CCC(C(C)(C)C)C3 (stereo not given)	-10%	15%	65%	-18%	2%	-27%	/
COC(=O)c1ccccc1NC(=O)CCn1c(=O)c2cccn2c2cccnc21	-11%	31%	5%	-6%	/	/	/
O=c1c2ccccc2nnn1-c1ccccc1[N+](=O)[O-]	-18%	/	/	/	-1%	/	/
O=c1nc2cccc3c2=c(/c1=C(\O)c1ccccc1)c1ccccc1c3=O	50µM*	10µM*	45%	7%[60.1 µM]	-12%[11.6 µM]	-29%	/	POLI cherry-pick=?
Cc1ccc(C2=NN(C(=O)CSc3nc4ncc(Cl)cc4[nH]3)C(c3ccco3)C2)cc1 (stereo not given)	-4%	?	43%	-10%	-4%	?	/
Cc1nc2cc(-c3ccccc3)sc2c(=O)n1N	4%	11%	38%	-5%	-30%	/	8.2µM*
COc1ccccc1C(=O)NN1C(=O)/C(=C/c2cccn2C)SC1=S	/	16%	/	/	/	26%	/
CCOc1ccc(-c2nnc(-c3cccnc3)o2)cc1OCC	-17%	-9%	25%	2%	2%	5%	/
CC(=O)Nc1sc2c(c1-c1nc3ccccc3s1)CCN(C(C)C)CC2	/	/	/	/	/	/	/	POLI cherry-pick=67*
CC(=O)Nc1sc2c(c1-c1nc3ccccc3s1)CCCNC2	/	/	/	/	/	/	/	POLI cherry-pick=?
Cc1ccc(OCC(=O)NNC(=O)c2ccc(NC(=O)C3CC3)cc2)c(C)c1	-21%	1%	26%	-9%	2%	/	/
O=C(N/N=C1/CCCc2ccccc21)c1cc([N+](=O)[O-])cc([N+](=O)[O-])c1	/	9%	/	/	/	0%	/

Assay outcomes deposited in PubChem by National Center for Advancing Translational Sciences (NCATS).
